A selection: hits, their analogues and other compounds. The true share with any hit is near 4%.
FBA Mtb inh – inhibitors of M. tuberculosis fructose-bisphosphate aldolase; P9WQA3; purified M. tuberculosis FBA, fluorescence read-out; inhibition, % at 1 µM; 360,000 compounds, 2.3% hits; AID 588726; in the data active = inhibition above about 27%;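 note: 0% = vehicle and 100% = reference inhibitor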
UGM FP inh – inhibitors of M. tuberculosis UDP-galactopyranose mutase. purified UGM, fluorescence polarization probe displacement. inhibition, % at 10 µM. 320,000 compounds, 0.06% hits. AID 504406; in the data active = inhibition above about 10%, passing the limit was not always enough; inconclusive = no clear call, values can overlap the other calls
Rv3671c protease – inhibits the M. tuberculosis serine protease Rv3671c; 320,000 compounds, 0.048% hits; inhibition, % at 5.96 µM; P9WHR9; AID 2606; in the data active = inhibition above about 38%;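 note: extracellular domain of Rv3671c used as enzyme; 0% = enzyme with DMSO and 100% = no enzyme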
RecA splice inh – blocks M. tuberculosis RecA intein splicing; P9WHJ3; cell-free RecA intein splicing, fluorescence; inhibition, % (no concentration beside the values); 290,000 compounds, 0.75% hits; AID 2221; in the data active = inhibition above about 30%; inconclusive = no clear call, values can overlap the other calls;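 note: 0% = vehicle wells and 100% = reference inhibitor control wells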
Target sequence (P9WHJ3 whole entry, looked up, canonical isoform): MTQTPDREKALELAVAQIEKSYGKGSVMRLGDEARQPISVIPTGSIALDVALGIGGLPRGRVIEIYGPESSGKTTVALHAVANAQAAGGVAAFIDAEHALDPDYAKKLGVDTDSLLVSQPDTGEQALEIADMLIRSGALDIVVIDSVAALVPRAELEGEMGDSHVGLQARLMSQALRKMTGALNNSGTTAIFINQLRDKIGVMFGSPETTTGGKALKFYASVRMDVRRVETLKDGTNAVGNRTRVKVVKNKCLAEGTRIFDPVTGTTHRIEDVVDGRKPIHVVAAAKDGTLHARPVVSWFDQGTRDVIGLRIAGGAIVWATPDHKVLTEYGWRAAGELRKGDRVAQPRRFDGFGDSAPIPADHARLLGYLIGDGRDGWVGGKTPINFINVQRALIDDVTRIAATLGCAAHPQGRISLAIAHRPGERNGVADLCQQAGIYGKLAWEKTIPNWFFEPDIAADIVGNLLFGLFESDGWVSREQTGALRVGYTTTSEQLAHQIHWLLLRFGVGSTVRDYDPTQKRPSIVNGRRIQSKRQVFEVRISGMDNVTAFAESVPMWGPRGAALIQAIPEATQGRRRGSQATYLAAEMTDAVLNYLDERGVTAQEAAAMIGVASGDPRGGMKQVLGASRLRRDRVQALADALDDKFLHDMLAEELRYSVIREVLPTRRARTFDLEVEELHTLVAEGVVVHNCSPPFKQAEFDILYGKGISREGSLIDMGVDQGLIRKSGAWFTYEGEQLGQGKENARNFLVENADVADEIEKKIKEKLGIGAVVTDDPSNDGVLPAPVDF
Mtb betalactam – beta-lactam sensitization of Mtb H37Rv; M. tuberculosis H37Rv growth with meropenem, percent inhibition; inhibition, % at 25 µM; 330,000 compounds, 0.27% hits; AID 434955; call rule not given here;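 note: growth measured after seven days incubation then overnight dye step; 0% = bacteria only wells and 100% = bacteria with antibiotic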
GDH-TPI inh – counter-screen for M. tuberculosis FBA inhibitors: GDH-TPI coupled enzymes; 360,000 compounds, 1.2% hits; GDH-TPI coupled enzyme counterscreen, NADH absorbance; inhibition, % at 4.8 µM; in the data active = inhibition above about 30%;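 note: 0% = DMSO wells and 100% = wells lacking the enzyme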
Starred values were filed as active, the others as inactive; i = inactive; u = inconclusive; x = no result shown; + = active, no number.

SMILES	FBA Mtb inh	UGM FP inh	Rv3671c protease	RecA splice inh	Mtb betalactam	GDH-TPI inh
Cc1cc2nc(-c3ccccc3O)[nH]c2cc1C	157*	x	x	x	x	15
CN(C)CCCNc1nc2cc(-c3ccc4c(ccn4C)c3)sc2c(=O)n1C	18	x	x	x	x	11
Oc1ccc(/C=N/NC(=S)Nc2cccnc2)cc1	5	3	-4	-3	8	36*
O=C(O)c1cc(O)c2c(c1)[C@@H]([C@H]1c3cc(C(=O)O)cc(O)c3C(=O)c3c(O[C@@H]4O[C@H](CO)[C@@H](O)[C@H](O)[C@H]4O)cccc31)c1cccc(OC3O[C@H](CO)[C@@H](O)[C@H](O)[C@H]3O)c1C2=O (stereo partly specified)	-5	-1	75*	13	8	16
CCCc1[nH]nc2c1C(/C(C)=C/c1ccccc1)C(C#N)=C(N)O2 (stereo unspecified)	-2	2	0	7	9	-3
Nc1ccc2nonc2c1[N+](=O)[O-]	-6	23*	-3	x	-6	-3
NS(=O)(=O)c1ccc(NC(=S)NC(=O)c2ccc(Br)o2)cc1	0	1	-1	-3	4	6
COC(=O)/C(C#N)=C1/SC=C(C)N1c1ccccc1	-3	1	4	1	0	27
COc1cc(/C=N/NC(=S)NC2CC3CCC2C3)ccc1O (stereo unspecified)	-2	1	-10	-2	96	52*
Cc1c(OCC(=O)NC(Cc2ccc(Cl)cc2)C(=O)O)ccc2c3c(c(=O)oc12)CCCC3 (stereo unspecified)	6	-3	8	4	-5	7
Cn1cc(/C=N\NC(=O)c2cccs2)c2ccccc21	0	0	-4	-2	11	32*
CN(C)Cc1c(O)ccc2cc(-c3nc4ccccc4n3C)c(=O)oc12	+	3	-7	i	0	-7
O=C(COC(=O)c1ccccc1O)Nc1cc([N+](=O)[O-])ccc1Cl	-3	-2	-5	-1	2	9
COc1ccc(S(=O)(=O)c2cnc3ccccc3n2)cc1	0	3	-3	35*	61	7
COc1ccccc1/C=N/NC(=O)c1nnn(-c2nonc2N)c1-c1cccs1	4	-3	-8	-1	-3	43*
Cc1cc(=O)oc2cc(OC(=O)c3ccco3)ccc12	194*	x	x	10	x	-3
CC(=NOC(=O)C1CCCCC1)c1nccs1	3	x	x	x	x	51*
COc1cc(NC(=O)CSc2nc3ccccc3cc2C)c(C(=O)O)cc1OC	9	u	3	3	0	14
CCOC(=O)c1cc2c(=O)n3ccccc3nc2n(CCCOC)c1=NC(=O)c1ccncc1	+	2	3	-96	-2	17
CN(C(=O)COC(=O)c1ccc([N+](=O)[O-])cc1Cl)C1CCCCC1	1	2	3	0	97	-6
O=C(N/C(=C\c1ccc(Br)cc1)c1nc2ccccc2[nH]1)c1ccco1	2	1	8	1	-3	47*
COc1ccc(OC)c(/C=N/NC(=O)c2nnn(-c3nonc3N)c2-c2cccs2)c1	7	5	-7	0	6	13
CC(C)(CNC(=O)CC1C(=O)NCCN1Cc1cccc(F)c1F)N1CCOCC1 (stereo unspecified)	-1	1	6	-1	3	0
Cc1c(Cc2ccccc2)c(=O)oc2cc(O)cc(O)c12	114*	0	-9	-58	-2	12
CCn1c2ccccc2c2cc(C#N)c(N)nc21	106*	3	2	0	7	18
SMILES	FBA Mtb inh	UGM FP inh	Rv3671c protease	RecA splice inh	Mtb betalactam	GDH-TPI inh
Cc1cccc(N2CC(C(=O)Nc3ccc(S(=O)(=O)Nc4nccs4)cc3)CC2=O)c1C (stereo unspecified)	-1	1	-2	-1	60	7
CC(C)c1ccccc1NC(=O)Cn1c(/C=C/c2ccccc2)nc2ccccc21	x	5	-28	0	6	x
CC1Oc2cc3c(-c4c(O)cc(O)c5c(O)c6c(cc45)OC(C)C(C)C6=O)c(O)cc(O)c3c(O)c2C(=O)C1C (stereo unspecified)	-2	1	40*	87*	6	27
COc1cc2c(cc1NCc1ccccn1)oc1ccccc12	29*	-1	-4	2	99	0
O=C(N/N=C1\CCCc2c1[nH]c1ccc(Cl)cc21)c1ccncc1	-3	2	7	-4	99	41*
Clc1cc2c(c(CSc3nc4ccccc4n4cccc34)c1)OCOC2	3	0	2	-2	-8	1
Cc1cn2c(=O)c(C(=O)NCc3ccc4c(c3)OCO4)cnc2s1	-1	4	-5	1	-2	5
CC(=O)Nc1c2c(nn1-c1ccc(F)cc1)CSC2	0	2	-5	-1	3	-6
CC12CCC(=O)C=C1CCC1C2C(O)CC2(C)C1CCC2(O)C(=O)COC(=O)COCC(=O)O (stereo unspecified)	0	x	x	x	x	8
O=C(NCC1CCCO1)C(=O)N/N=C\c1ccc2c(c1)OCO2 (stereo unspecified)	1	2	x	-2	-2	34*
COc1cc2cc(C(=O)NCCc3ccccc3)[nH]c2cc1OC	160*	4	x	0	1	3
CC(C)Nc1cc(C(C)(C)C)nc2c(-c3ccccc3)cnn12	29*	1	1	5	6	10
COc1ccc2sc(-c3ccc(N(C)C)cc3)c(C#CC(C)(C)O)c2c1	+	2	12	x	x	23
CC(C)(C)C(=O)c1sc(Nc2ccccc2)nc1N	-3	-2	9	5	14	40*
Cc1ccc(/C=C(\C#N)C(=O)Nc2c(C)cccc2C)s1	3	0	-15	0	-4	45*
CC(=O)Nc1c(Br)cc2c(c1Br)C(=O)c1ccccc1-2	-4	x	x	x	x	1
O=C(Nc1nnc(S(=O)(=O)N2CCCC2)s1)c1cccc([N+](=O)[O-])c1	3	-1	5	-2	16	39*
COc1ccccc1/C=C/C=N/NC(=O)CC1C(=O)NN=C1C (stereo unspecified)	0	-3	6	2	-6	37*
CCC(C)(C)NC(=O)C(c1ccc(OC)cc1)N(C(=O)CCC(=O)Nc1cc(C)on1)c1cccc(F)c1 (stereo unspecified)	117*	-1	-3	-1	9	1
CC1OC(OC2C(Oc3c(-c4ccc(O)cc4)oc4cc(O)cc(O)c4c3=O)OC(COC3O[C@@H](C)[C@H](O)[C@@H](O)C3O)C(O)C2O)C(O)C(O)C1O (stereo partly specified)	-1	4	-4	-2	0	22
O=C(CSc1nnc(-c2c[nH]c3ccccc23)o1)N(Cc1ccccc1)c1ccc(F)cc1	3	0	-90	1	-6	18
COc1cc(/C=C2\SC(N)=NC2=O)ccc1O	-8	1	x	-1	-2	39*
O=[N+]([O-])c1cccc(COc2ncnc3cc([N+](=O)[O-])ccc23)c1	3	-3	1	-3	3	35*
O=C(Nc1ccccc1NC(=O)c1ccco1)c1ccco1	0	-2	5	0	u	4
CCOc1ccc(S(=O)(=O)N2CCCCC2)cc1NC(=O)Cc1ccsc1	-4	1	-2	x	-3	4
O=C(Cn1c(=O)oc2ccccc21)N1CCCCC1	4	-2	3	2	-4	10

Assay outcomes as filed in PubChem BioAssay.
